DAX1 inh-1: DAX1 (NR0B1) inhibitors on StAR promoter, primary screen, cell-based, luminescence, SF-1 (NR5A1), full-length DAX-1 | HEK293T StAR-luciferase reporter, SF-1/DAX-1 repression relief | inhibition, % at 6.8 µM | hit rate 1.1% among 370,000 | AID 652010, 2013;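 active = inhibition above the mean over all tested compounds plus 3 SD, cut at about 3.6% in these data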;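 note: 0% = DAX-1 cells with DMSO and 100% = cells lacking DAX-1 with DMSO; higher inhibition means more luminescence from relief of DAX-1 repression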
hgDAF-12 ag: H. glycines DAF-12 receptor agonists, primary screen, cell-based, luminescence, HEK293, GAL4 fusion, UAS-luciferase | Nuclear hormone receptor DAF-12 (Heterodera glycines), GAL4 fusion | HEK293 GAL4-hgDAF12 UAS-luciferase reporter, agonist luminescence; normalized to butyrate control | activation, % at 6.8 µM | hit rate 1.8% among 370,000 | AID 687014, 2013;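 active = activation above a cutoff set at the mean of all screened compounds plus 3 SD, cut at about 10% in these data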;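 note: 0% = DMSO wells and 100% = sodium butyrate wells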
hcDAF-12 act: H. contortus DAF-12 nuclear receptor activators, primary screen, cell-based, luminescence, HEK293, lit1-tk-luc reporter. HEK293 hcDAF-12 lit1-tk-luc reporter; 0% DMSO, 100% Δ7-dafachronic acid. AID 652067, 2013. activation, % at 6.8 µM. hit rate 1.4% among 370,000;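 active = activation above the mean of all tested compounds plus 3 SD, cut at about 5.5% in these data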;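 note: 100% = response to 3 µM Δ7-dafachronic acid high control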
ssDAF12 agonist: S. stercoralis DAF-12 nuclear receptor activators, primary screen, cell-based, luminescence, HEK293, GRIP1 co-expression, lit1-tk-luc; HEK293 ssDAF-12/GRIP1 lit1-tk-luc reporter; % of 3 µM dafachronic acid response; activation, % at 6.8 µM; hit rate 1% among 370,000; AID 652126, 2013;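 active = activation above the mean over all tested compounds plus 3 SD, cut at about 0.9% in these data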;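 note: 0% = DMSO-only wells and 100% = 3 µM delta7-dafachronic acid wells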
DAX1 inh-2: DAX1 (NR0B1) inhibitors, primary screen, cell-based, HEK293, Gal4-DAX1, luciferase luminescence; Nuclear receptor subfamily 0 group B member 1 (Homo sapiens), P51843; AID 504766, 2011; inhibition, % at 6.75 µM; HEK293 Gal4-DAX1 luciferase reporter; hit rate 0.99% among 340,000;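 active = inhibition above the mean over all tested compounds plus 3 SD, cut at about 4.2% in these data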;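 note: 0% = DAX1-transfected cells with DMSO and 100% = empty-vector control cells with DMSO; inhibition shows as a rise in luminescence from relieved DAX1 repression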
Target sequence (P51843 207-470 limits assumed): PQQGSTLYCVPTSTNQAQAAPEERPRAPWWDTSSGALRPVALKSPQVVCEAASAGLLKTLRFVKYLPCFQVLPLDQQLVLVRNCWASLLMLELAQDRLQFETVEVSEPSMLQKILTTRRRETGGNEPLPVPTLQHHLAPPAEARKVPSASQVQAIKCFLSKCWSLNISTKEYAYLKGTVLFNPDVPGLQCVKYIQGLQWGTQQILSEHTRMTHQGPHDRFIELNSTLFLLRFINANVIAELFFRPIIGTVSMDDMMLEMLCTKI
hgDAF12 conf: H. glycines DAF-12 receptor agonists, confirmation, cell-based, luminescence, HEK293, GAL4-LBD fusion. AID 743050, 2013. hit rate 80% among 3,300. HEK293 GAL4-hgDAF12 luciferase reporter, agonist mode; percent of butyrate response. activation, % at 6.8 µM. shares compounds with hgDAF-12 ag;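 active = mean activation over triplicate wells above the hit cutoff derived from the earlier primary screen, cut at about 11% in these data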;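 note: 0% = DMSO low control and 100% = 2 mM sodium butyrate high control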
LXR ag 2: LXR agonists, Gal4 luciferase reporter, confirmation, counter-screen for hgDAF-12 agonist project, cell-based, luminescence, HEK293, H. glycines campaign | AID 743051, 2013 | activation, % at 6.8 µM | 3,300 tested, under 10 active | 24 h | shares compounds with hgDAF-12 ag;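 active = mean activation of the triplicate above a set limit carried over from the primary screen, none filed active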
Target sequence (P55055 whole entry, looked up, the tested form may be a part): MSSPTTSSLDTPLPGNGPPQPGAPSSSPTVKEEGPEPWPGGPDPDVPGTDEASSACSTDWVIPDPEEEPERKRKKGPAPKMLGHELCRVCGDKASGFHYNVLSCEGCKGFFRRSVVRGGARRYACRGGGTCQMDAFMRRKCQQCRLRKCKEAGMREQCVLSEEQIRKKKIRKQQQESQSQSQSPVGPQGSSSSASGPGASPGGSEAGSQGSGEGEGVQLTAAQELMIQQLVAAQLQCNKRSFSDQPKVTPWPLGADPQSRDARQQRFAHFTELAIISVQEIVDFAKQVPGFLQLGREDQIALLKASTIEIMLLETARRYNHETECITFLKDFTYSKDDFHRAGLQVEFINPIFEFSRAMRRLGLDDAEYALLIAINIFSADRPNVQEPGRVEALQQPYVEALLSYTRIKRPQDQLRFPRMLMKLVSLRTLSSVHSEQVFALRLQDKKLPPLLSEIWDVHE
* = called active by the depositor; . = no result shown. A selection: hits, their analogues and other compounds. The true share with any hit is near 4.1%.

SMILES	DAX1 inh-1	hgDAF-12 ag	hcDAF-12 act	ssDAF12 agonist	DAX1 inh-2	hgDAF12 conf	LXR ag 2
Cc1cc(=O)[nH]c(SCC(=O)Nc2ccc(F)c(F)c2)n1	0.1	5.7	-1.2	-0.7	.	.	.
COc1cc(C=Nn2c(-c3cc(C)[nH]n3)n[nH]c2=S)cc(Br)c1O	0.3	-0.2	0.3	-1.8	.	.	.
O=C(Nc1ccc(Cl)cn1)C1COc2ccccc2O1 (centres undefined)	3.6	14.2*	6.0*	0.8	3.1	10.8*	0.2
Cc1ccc(C=NNC(=O)CSc2nc3sc4c(c3c(=O)n2-c2ccccc2)CCCC4)s1	-0.2	-2.3	-1.2	-1.0	.	.	.
CCOC(=O)c1ccc(N2Cc3ccccc3C2=NC(=O)c2cccs2)cc1	2.3	1.1	-1.3	-1.0	0.2	.	.
O=C(Nc1cc(-c2ccccc2)[nH]n1)c1ccccc1	1.6	13.5*	4.3	-0.4	3.1	15.9*	0.8
N#CC1CC(c2ccccc2)Nc2cc(Cl)ccc2N1 (centres undefined)	-0.2	19.6*	6.0*	0.8	-1.7	12.7*	0.5
Cc1ccc(C(=O)NCCCc2ccccc2)c(Cl)c1	2.0	14.7*	6.5*	0.4	5.1*	11.4*	0.5
Cc1nc2ccc(Br)cc2c2c1CC(CBr)O2 (centres undefined)	0.2	-0.9	0.5	-0.3	-0.7	.	.
Cc1ccc(/C=N/NC(=O)c2ccoc2C)o1	1.7	14.1*	5.4	0.0	1.4	4.5	0.0
Cn1c(SCC2CCCCC2)nnc1-c1ccco1	1.3	14.5*	1.3	0.2	.	14.6*	0.4
Cc1ccc(Nc2nc(-c3ccccc3)c(CC(=O)O)s2)cc1	1.7	13.9*	2.1	0.0	0.3	12.9*	0.5
CN1C(=O)C[C@@](C#N)(C(=O)NCc2ccccc2)[C@H]1c1ccccc1	0.1	-1.2	3.0	-0.5	.	.	.
O=C(Nc1ccccc1F)O[C@@H]1CC[C@@]23CCCN2C(=O)CCC[C@H]3C1	.	0.5	1.4	-1.1	.	.	.
Cc1ccc(-c2cn(-c3ccccc3)c(=S)[nH]2)cc1C	0.5	19.5*	6.2*	0.4	3.7	14.4*	1.0
CCCC1CCC2(CC1)CCC2OC(=O)Nc1ccccc1C (centres undefined)	.	5.2	-0.1	-1.3	.	.	.
Cc1ccc(CSc2nnc(-c3cc(-c4ccc(F)cc4)n[nH]3)n2N)cc1	-0.1	-0.2	-4.4	-1.7	.	.	.
COC(=O)C1OC1c1cc([N+](=O)[O-])ccc1OC (centres undefined)	-1.0	-1.9	-1.0	-0.6	0.6	.	.
Cc1ccc(C(C)(C)NC(=O)C2CCC(=O)N(C3CCCCCC3)C2)cc1 (centres undefined)	2.8	13.4*	6.0*	-0.3	1.1	14.0*	0.4
COC(=O)C[C@H]1CC[C@@H]2[C@H](COc3ccc(NC(=O)c4ccccc4OC)cc3C(=O)N2C)O1	-0.3	14.6*	-2.1	0.2	.	-0.4	0.0
CC1CCc2c(sc(NC(=O)C3CCCO3)c2C#N)C1 (centres undefined)	2.9	20.2*	1.1	-1.2	2.2	10.5*	0.5
CCOC(=O)[C@]12CCCC3=C1N(CCC3)C(=O)[C@@H](CC(=O)NCCCN1CCCC1=O)C2	-0.4	1.2	1.0	-1.3	.	.	.
Cc1nc2ccccc2nc(C)c1=NOCc1cccc(F)c1	2.5	14.2*	3.4	-0.2	0.4	-3.7	-0.1
COC(=O)[C@]12C[C@H](CC(=O)N3CCN(C(=O)C4CC4)CC3)C(=O)N(Cc3ccc(Cl)cc3Cl)C1=C[C@H](C(C)(C)C)O[C@@H]2C	-1.1	-2.5	-2.5	-1.5	.	.	.
CCn1ccc(C(=O)Nc2cccc(Cl)c2)n1	3.1	15.4*	4.9	-0.9	2.2	10.3	0.4
SMILES	DAX1 inh-1	hgDAF-12 ag	hcDAF-12 act	ssDAF12 agonist	DAX1 inh-2	hgDAF12 conf	LXR ag 2
C[C@@H]1COc2cc(Br)ccc2S(=O)(=O)N1Cc1cn(Cc2ccccc2)nn1	-1.3	0.1	-0.9	-1.4	.	.	.
Cc1ccc(OC(=O)c2ccc3nc(C)sc3c2)cc1	3.0	14.9*	1.4	0.4	.	16.6*	0.8
C=CCn1c(N)cc(=O)nc1SCC(=O)Nc1ccc(C(=O)OC)cc1	0.4	2.7	0.3	-1.2	0.4	.	.
CN1CCN(c2ccc(-c3cc(NC=O)c4ncc(-c5ccc(F)cc5)n4c3)cc2)CC1	0.6	17.4*	0.1	0.4	.	8.3	0.2
C=CCc1c(C)nc2cc(-c3ccc(C)cc3)[nH]n2c1=O	1.6	13.8*	6.3*	1.0*	3.6	11.3*	0.9
CCOC(=O)c1cnc(SCCc2ccccc2)nc1N	4.5*	16.0*	5.4	1.4*	2.9	19.5*	0.8
COc1ccc(Nc2nc(N)nc(CSc3nccn3C)n2)cc1	3.2	21.2*	3.2	-0.2	0.8	12.6*	0.5
CCOC(=O)[C@@]12CN(C(=O)OC(C)(C)C)CC=C1N(Cc1ccc(OC)cc1)C(=O)[C@H]2CC(=O)N1CCOCC1	-0.5	0.1	0.2	-1.4	.	.	.
CCCC(=O)N1CCC[C@]2(CC[C@H](CCC(=O)OCC)O2)C1	-0.7	-0.7	0.6	-0.6	.	.	.
Cc1cc(NC(=O)c2cccc(Oc3ccccc3)c2)n[nH]1	3.7*	19.4*	4.0	-0.5	3.2	13.2*	0.5
Cc1ccc(NC(=O)C2CCN(C(=O)NC3CCCCC3)CC2)cc1Cl	-1.4	-3.0	-1.1	-1.5	-0.9	.	.
CC(CCN1CCC(C(O)(c2ccccc2)c2ccccc2)CC1)Oc1ccc(F)cc1 (centres undefined)	0.4	0.0	0.6	-0.4	.	.	.
O=Nc1c(O)c2ccccc2c2ccccc12	-3.0	-12.2	-4.8	-2.4	-6.1	.	.
CC(N)c1csc(Nc2nncc3ccccc23)n1 (centres undefined)	0.4	3.8	3.0	-0.7	.	.	.
Cc1ccc(-c2nc3ccc(C(=O)O)cc3nc2-c2ccc(C)cc2)cc1	-0.8	-0.7	-0.4	-1.4	4.2	.	.
CC(=O)Nc1sc(N/N=C\c2ccccc2Cl)nc1-c1cccs1	-1.0	2.6	1.6	-1.3	0.5	.	.
Nc1ccccc1NC(=O)NC(=O)c1ccccc1	2.0	15.9*	1.4	2.0*	4.6*	15.9*	0.5
Cc1ccc2c(Cl)c(C(=O)Nc3cccnc3)sc2c1	2.8	20.1*	2.5	-0.8	2.7	18.0*	0.8

Screening data: PubChem BioAssay, The Scripps Research Institute Molecular Screening Center
